From PubChem BioAssay (NCI) come the findings set out here.

Compounds without any hit were thinned out: in the full panel of roughly 83,000, 20% have a hit.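 Assay: single dose, 48 h. Readout: percent growth (0 = no net growth; negative = cell death). Active: <10.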 Unmarked numbers belong to inactive results. Activity calls are given as the source filed them.

What all share (assay): NCI-60 one-dose screen, 48 h (100 = growth as untreated, 0 = no growth, -100 = all killed)
For one assay, the system named is SK-MEL-2 melanoma. The following applies: 10 µM unless noted.
The test system of the next assay is EKVX NSCLC. The note with it: 10 µM unless noted.
A further assay has as its system SN12C renal. The note with it: 10 µM unless noted.
The next assay relates to UO-31 renal. The note with it: 10 µM unless noted.
The subject of a further assay is ACHN renal. The note with it: 10 µM unless noted.
For another assay, the system named is CAKI-1 renal. The note with it: 10 µM.
The next assay relates to A498 renal. The note with it: 10 µM unless noted.
A further assay has as its system CCRF-CEM leukemia. The following applies: 10 µM unless noted.
The next assay relates to MOLT-4 leukemia. The following applies: 10 µM unless noted.
A further assay deals with SR leukemia. The following applies: 10 µM unless noted.
The next assay deals with RPMI-8226 leukemia. The following applies: 10 µM unless noted.
In another assay the test system is OVCAR-8 ovarian. The note with it: 10 µM unless noted.
A further assay has as its system OVCAR-5 ovarian. The following applies: 10 µM unless noted.
Another assay concerns OVCAR-4 ovarian. The note with it: 10 µM unless noted.
A further assay deals with SK-OV-3 ovarian. The following applies: 10 µM unless noted.
The test system of another assay is IGROV1 ovarian. The note with it: 10 µM unless noted.
Another assay deals with OVCAR-3 ovarian. The following applies: 10 µM unless noted.
A further assay relates to NCI/ADR-RES ovarian. The following applies: 10 µM unless noted.
In another assay the test system is HS 578T breast. The following applies: 10 µM unless noted.

As for `COc1ccc(-c2nn(-c3ccc(NC(=O)c4cc(C(F)(F)F)cc(C(F)(F)F)c4)cc3)cc2-c2ccncc2)cc1Cl`, the growth in the assay with SK-MEL-2 melanoma was 89.9%; with EKVX NSCLC, 70.3%; with SN12C renal, 77.2%; in the assay on UO-31 renal, 44.6%; in the assay on ACHN renal it was 61.9%; in the assay on CAKI-1 renal it was 41.2%. Further, the growth in the assay on A498 renal is 45.8%; with CCRF-CEM leukemia it was 59%; with MOLT-4 leukemia, 62.2%; in the assay with SR leukemia, 73.6%; in the assay on RPMI-8226 leukemia it was 10.7%; in the assay on OVCAR-8 ovarian, 68.2%. The growth in the assay with OVCAR-5 ovarian is 64%; in the assay with OVCAR-4 ovarian, 90.5%; in the assay on SK-OV-3 ovarian, 78.4%; in the assay with IGROV1 ovarian it was 74.7%; in the assay on OVCAR-3 ovarian, 60.1%; in the assay with NCI/ADR-RES ovarian, 63.5%.

Consider `CCn1c(SC)nnc1-c1cc2c([nH]c3ccccc32)c(-c2cccc(O)c2)n1`, for which the growth with SK-MEL-2 melanoma was 15.6%; in the assay with EKVX NSCLC, 21.6%; in the assay on SN12C renal, 39.5%; in the assay on UO-31 renal it was 24.1%; in the assay on ACHN renal, 30.5%; in the assay on CAKI-1 renal, 25.3%. Besides, the growth was -2.24% (active) in the assay on A498 renal; 18.4% in the assay with CCRF-CEM leukemia; 30.1% in the assay with RPMI-8226 leukemia; 25.4% with OVCAR-8 ovarian; 48.8% with OVCAR-5 ovarian; 12.5% in the assay with OVCAR-4 ovarian. Moreover, the growth is 27.5% in the assay on SK-OV-3 ovarian; 35% in the assay with IGROV1 ovarian; -7.34% (active) in the assay with OVCAR-3 ovarian; 12.3% with HS 578T breast; 8.9% (active) with NCI/ADR-RES ovarian.

For the compound `Cc1cc(O[C@@H]2O[C@@H](C)[C@H](O)[C@@H](O)[C@H]2O)c2c3c(c(O[C@@H]4O[C@@H](C)[C@H](O)[C@@H](O)[C@H]4O)cc2c1)C(=O)c1c(O)cccc1C3=O`, the growth is 90.4% in the assay with SK-MEL-2 melanoma; 76.7% in the assay on EKVX NSCLC; 54.2% in the assay on SN12C renal; 11.7% in the assay on UO-31 renal; 47.2% in the assay with ACHN renal; 60.3% in the assay with CAKI-1 renal. For the same compound, the growth with CCRF-CEM leukemia is 82.6%; with MOLT-4 leukemia it was 68.8%; in the assay on SR leukemia, 82.6%; in the assay with RPMI-8226 leukemia it was 57.2%; in the assay with OVCAR-8 ovarian it was 22.9%; in the assay on OVCAR-5 ovarian, 98.5%. Further, the growth is 81.8% in the assay with OVCAR-4 ovarian; 83.6% in the assay on SK-OV-3 ovarian; 89.3% in the assay with IGROV1 ovarian; 93.7% with OVCAR-3 ovarian; -12.8% (active) in the assay on HS 578T breast; 36.4% in the assay with NCI/ADR-RES ovarian.

For the compound `O=C1COc2ccccc2C(=O)N1CCCCN1CCCCC1`, the growth with SK-MEL-2 melanoma is 95.4%; with EKVX NSCLC, 98.5%; in the assay with SN12C renal it was 99.2%; in the assay on UO-31 renal it was 91.7%; in the assay on ACHN renal it was 99.2%; with CAKI-1 renal, 103%. The growth with A498 renal was 114%; in the assay with CCRF-CEM leukemia, 69.4%; in the assay with MOLT-4 leukemia, 83.2%; in the assay on SR leukemia, 90.1%; in the assay with RPMI-8226 leukemia, 70.9%; in the assay on OVCAR-8 ovarian, 94.2%. Moreover, the growth is 95.9% with OVCAR-5 ovarian; 95% in the assay on OVCAR-4 ovarian; 80.4% in the assay with SK-OV-3 ovarian; 92% with IGROV1 ovarian; 102% in the assay with HS 578T breast; 98.8% in the assay on NCI/ADR-RES ovarian.

Regarding `COC1=C(OC)C(=O)C=CC1=O`, the growth is 112% in the assay with SK-MEL-2 melanoma; 121% with EKVX NSCLC; 103% in the assay with SN12C renal; 89.1% with UO-31 renal; 103% in the assay with ACHN renal; 115% in the assay on CAKI-1 renal. Moreover, the growth in the assay on A498 renal was 120%; in the assay with CCRF-CEM leukemia, 46%; in the assay on MOLT-4 leukemia, 12.6%; in the assay on SR leukemia, 38.1%; with RPMI-8226 leukemia it was 91.4%; in the assay on OVCAR-8 ovarian, 110%. Moreover, the growth in the assay with OVCAR-5 ovarian was 116%; in the assay on OVCAR-4 ovarian it was 102%; in the assay with SK-OV-3 ovarian, 114%; in the assay with IGROV1 ovarian, 96.5%; with OVCAR-3 ovarian, 83.6%; with NCI/ADR-RES ovarian, 109%.

Turning to `CO[C@H]1/C=C/C=C/C=C/C[C@H](OC(=O)[C@@H](C)NC(=O)C2CCCCC2)[C@H](C)[C@@H](O)/C(C)=C\CCC2=CC(=O)C=C(NC(=O)C1)C2=O`, the growth in the assay on SK-MEL-2 melanoma was -42.7% (active); with EKVX NSCLC it was -17% (active); in the assay with SN12C renal, -10% (active); with UO-31 renal, 5.46% (active); with ACHN renal it was -34.8% (active); in the assay with CAKI-1 renal, 16.3%. Also, the growth in the assay with CCRF-CEM leukemia is -0.0954% (active); in the assay with MOLT-4 leukemia, -10.4% (active); in the assay with SR leukemia, 3.26% (active); in the assay on RPMI-8226 leukemia, -26.5% (active); with OVCAR-8 ovarian it was -16.2% (active); with OVCAR-5 ovarian, 3.19% (active). The growth with OVCAR-4 ovarian was -13.9% (active); in the assay on SK-OV-3 ovarian it was -21.3% (active); in the assay on IGROV1 ovarian it was 3.97% (active); with OVCAR-3 ovarian, -19.9% (active); with HS 578T breast, -16.2% (active); in the assay with NCI/ADR-RES ovarian, 32%.

On to `CC(C)C1(C(C)C)NC(=O)NC1=O`, for which the growth is 108% in the assay on SK-MEL-2 melanoma; 92.7% with EKVX NSCLC; 99% with SN12C renal; 78.4% with UO-31 renal; 106% in the assay with ACHN renal; 88.9% in the assay on CAKI-1 renal. Further, the growth in the assay on A498 renal was 93.8%; in the assay on CCRF-CEM leukemia, 93.7%; in the assay on MOLT-4 leukemia, 97.6%; in the assay on RPMI-8226 leukemia, 117%; in the assay with OVCAR-8 ovarian it was 110%; in the assay with OVCAR-5 ovarian it was 101%. Also, the growth was 107% in the assay on OVCAR-4 ovarian; 108% in the assay on SK-OV-3 ovarian; 99.4% in the assay with IGROV1 ovarian; 92.6% with HS 578T breast; 103% with NCI/ADR-RES ovarian.

Consider `NC(=O)C1=C[C@H]2[C@H]3C=C[C@@]2(O)C(=O)O[C@@H]3O1`, for which the growth is 42.4% in the assay with SK-MEL-2 melanoma; 63.2% with EKVX NSCLC; 57.6% with SN12C renal; 54.5% in the assay with UO-31 renal; 44% in the assay with ACHN renal; 46.5% in the assay with CAKI-1 renal. Besides, the growth in the assay on A498 renal is 81.3%; with CCRF-CEM leukemia, 26.9%; in the assay with MOLT-4 leukemia it was 42.3%; in the assay on SR leukemia, 50.7%; in the assay on RPMI-8226 leukemia, 61.8%; with OVCAR-8 ovarian, 48.8%. In addition, the growth in the assay on OVCAR-5 ovarian is 101%; in the assay on OVCAR-4 ovarian it was 29.9%; with SK-OV-3 ovarian, 86.6%; with IGROV1 ovarian, 50.9%; in the assay with HS 578T breast, 83.5%; in the assay on NCI/ADR-RES ovarian, 75.3%.
